Experimental data published in ChEMBL document CHEMBL1961873, “Compounds: GSK PKIS; Assays: Nanosyn kinase panel” (2012).

Assays:
[1] = molecular target: Serine/threonine-protein kinase MARK2 (Homo sapiens) (UniProt Q7KZI7); conditions: at 1 µM
[2] = molecular target: PAS domain-containing serine/threonine-protein kinase (Homo sapiens) (UniProt Q96RG2); conditions: at 0.1 µM
[3] = molecular target: PAS domain-containing serine/threonine-protein kinase (Homo sapiens) (UniProt Q96RG2); conditions: at 1 µM
[4] = molecular target: Phosphorylase b kinase gamma catalytic chain, skeletal muscle/heart isoform (Homo sapiens) (UniProt Q16816); conditions: at 0.1 µM
[5] = molecular target: Phosphorylase b kinase gamma catalytic chain, skeletal muscle/heart isoform (Homo sapiens) (UniProt Q16816); conditions: at 1 µM
[6] = molecular target: T1, Phosphorylase b kinase gamma catalytic chain, liver/testis isoform (Homo sapiens) (UniProt P15735); conditions: at 0.1 µM
T1 sequence (whole entry): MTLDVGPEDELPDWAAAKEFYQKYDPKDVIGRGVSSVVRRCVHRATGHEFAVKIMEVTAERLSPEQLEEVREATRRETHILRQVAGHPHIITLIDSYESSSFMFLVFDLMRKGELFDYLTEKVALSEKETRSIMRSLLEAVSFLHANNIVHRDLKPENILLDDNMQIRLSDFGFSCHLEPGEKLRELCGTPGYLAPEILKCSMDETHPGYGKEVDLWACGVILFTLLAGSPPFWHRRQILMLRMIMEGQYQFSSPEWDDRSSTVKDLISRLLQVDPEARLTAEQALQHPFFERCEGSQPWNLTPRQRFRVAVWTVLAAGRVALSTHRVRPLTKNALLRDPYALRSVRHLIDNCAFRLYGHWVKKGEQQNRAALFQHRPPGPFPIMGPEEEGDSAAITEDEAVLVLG

[7] = molecular target: T1, Phosphorylase b kinase gamma catalytic chain, liver/testis isoform (Homo sapiens); conditions: at 1 µM
[8] = molecular target: Serine/threonine-protein kinase pim-1 (Homo sapiens) (UniProt P11309); conditions: at 0.1 µM
[9] = molecular target: Serine/threonine-protein kinase pim-1 (Homo sapiens) (UniProt P11309); conditions: at 1 µM
[10] = molecular target: Serine/threonine-protein kinase pim-2 (Homo sapiens) (UniProt Q9P1W9); conditions: at 0.1 µM
[11] = molecular target: Serine/threonine-protein kinase pim-2 (Homo sapiens) (UniProt Q9P1W9); conditions: at 1 µM
[12] = molecular target: Serine/threonine-protein kinase pim-3 (Homo sapiens) (UniProt Q86V86); conditions: at 0.1 µM
[13] = molecular target: Serine/threonine-protein kinase pim-3 (Homo sapiens) (UniProt Q86V86); conditions: at 1 µM
[14] = molecular target: T2, MAP kinase-activated protein kinase 5 (Homo sapiens) (UniProt Q8IW41); conditions: at 0.1 µM
T2 sequence (whole entry): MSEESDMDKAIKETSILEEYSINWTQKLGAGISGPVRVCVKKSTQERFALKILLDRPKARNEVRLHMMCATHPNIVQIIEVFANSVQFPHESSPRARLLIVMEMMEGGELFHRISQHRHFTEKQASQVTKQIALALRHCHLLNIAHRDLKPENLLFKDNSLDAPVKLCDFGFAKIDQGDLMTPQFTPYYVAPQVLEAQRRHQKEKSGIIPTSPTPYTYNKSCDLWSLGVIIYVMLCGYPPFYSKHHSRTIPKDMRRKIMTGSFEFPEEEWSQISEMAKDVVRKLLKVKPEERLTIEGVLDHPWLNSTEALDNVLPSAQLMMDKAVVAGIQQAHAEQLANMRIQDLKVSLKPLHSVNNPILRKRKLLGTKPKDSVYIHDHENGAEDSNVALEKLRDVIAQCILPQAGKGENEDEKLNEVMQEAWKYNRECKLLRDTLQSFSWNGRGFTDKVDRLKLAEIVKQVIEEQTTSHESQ

[15] = molecular target: T2, MAP kinase-activated protein kinase 5 (Homo sapiens); conditions: at 1 µM
[16] = molecular target: Serine/threonine-protein kinase SIK1 (Homo sapiens) (UniProt P57059); conditions: at 0.1 µM
[17] = molecular target: Serine/threonine-protein kinase SIK1 (Homo sapiens) (UniProt P57059); conditions: at 1 µM
[18] = molecular target: Serine/threonine-protein kinase SIK2 (Homo sapiens) (UniProt Q9H0K1); conditions: at 0.1 µM
[19] = molecular target: Serine/threonine-protein kinase SIK2 (Homo sapiens) (UniProt Q9H0K1); conditions: at 1 µM
[20] = molecular target: T3, Serine/threonine-protein kinase TBK1 (Homo sapiens) (UniProt Q9UHD2); conditions: at 0.1 µM;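 also: values are the mean TBK1 inhibition, taken from the GSK PKIS screening data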
T3 sequence (whole entry): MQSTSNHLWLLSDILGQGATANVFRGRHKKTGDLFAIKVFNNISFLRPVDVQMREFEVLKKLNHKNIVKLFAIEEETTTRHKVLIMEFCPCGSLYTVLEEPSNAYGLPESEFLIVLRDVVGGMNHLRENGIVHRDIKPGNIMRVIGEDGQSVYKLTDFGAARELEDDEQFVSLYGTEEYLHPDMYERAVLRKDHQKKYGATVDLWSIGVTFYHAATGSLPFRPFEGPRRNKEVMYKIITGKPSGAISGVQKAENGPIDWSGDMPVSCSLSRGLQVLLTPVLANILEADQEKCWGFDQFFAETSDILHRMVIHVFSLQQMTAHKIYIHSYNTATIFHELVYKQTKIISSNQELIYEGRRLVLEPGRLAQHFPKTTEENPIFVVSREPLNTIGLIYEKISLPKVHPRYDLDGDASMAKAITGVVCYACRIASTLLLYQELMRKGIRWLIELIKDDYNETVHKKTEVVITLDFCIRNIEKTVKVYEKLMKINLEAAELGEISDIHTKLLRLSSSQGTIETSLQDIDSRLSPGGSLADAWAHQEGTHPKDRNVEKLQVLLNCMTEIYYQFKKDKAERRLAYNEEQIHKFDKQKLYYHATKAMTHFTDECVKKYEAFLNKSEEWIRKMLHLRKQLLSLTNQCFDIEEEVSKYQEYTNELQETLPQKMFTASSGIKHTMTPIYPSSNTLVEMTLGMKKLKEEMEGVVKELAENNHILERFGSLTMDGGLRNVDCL

Sequence of Serine/threonine-protein kinase MARK2 (Homo sapiens) (Q7KZI7 whole entry, the tested form may be a part): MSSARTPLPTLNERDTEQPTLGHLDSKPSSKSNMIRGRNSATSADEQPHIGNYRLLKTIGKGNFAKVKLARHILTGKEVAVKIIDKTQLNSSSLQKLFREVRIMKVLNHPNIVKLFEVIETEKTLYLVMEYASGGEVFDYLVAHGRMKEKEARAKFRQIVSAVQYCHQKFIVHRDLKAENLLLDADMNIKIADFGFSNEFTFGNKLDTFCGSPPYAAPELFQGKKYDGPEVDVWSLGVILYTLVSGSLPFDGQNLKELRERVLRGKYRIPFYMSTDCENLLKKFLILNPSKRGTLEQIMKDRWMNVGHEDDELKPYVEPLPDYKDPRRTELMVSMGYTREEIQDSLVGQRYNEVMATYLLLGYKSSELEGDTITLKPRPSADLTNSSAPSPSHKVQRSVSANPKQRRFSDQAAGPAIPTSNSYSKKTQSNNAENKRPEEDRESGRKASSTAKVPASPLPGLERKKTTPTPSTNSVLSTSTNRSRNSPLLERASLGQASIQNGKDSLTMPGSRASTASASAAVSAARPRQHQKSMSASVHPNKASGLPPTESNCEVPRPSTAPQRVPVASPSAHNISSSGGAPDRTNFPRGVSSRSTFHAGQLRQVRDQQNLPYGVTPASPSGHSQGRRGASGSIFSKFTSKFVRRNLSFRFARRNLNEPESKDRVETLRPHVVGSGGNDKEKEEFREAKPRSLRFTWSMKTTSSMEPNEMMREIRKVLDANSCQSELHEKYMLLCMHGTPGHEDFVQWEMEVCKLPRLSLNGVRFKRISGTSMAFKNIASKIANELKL
Sequence of Serine/threonine-protein kinase SIK2 (Homo sapiens) (Q9H0K1 whole entry, looked up): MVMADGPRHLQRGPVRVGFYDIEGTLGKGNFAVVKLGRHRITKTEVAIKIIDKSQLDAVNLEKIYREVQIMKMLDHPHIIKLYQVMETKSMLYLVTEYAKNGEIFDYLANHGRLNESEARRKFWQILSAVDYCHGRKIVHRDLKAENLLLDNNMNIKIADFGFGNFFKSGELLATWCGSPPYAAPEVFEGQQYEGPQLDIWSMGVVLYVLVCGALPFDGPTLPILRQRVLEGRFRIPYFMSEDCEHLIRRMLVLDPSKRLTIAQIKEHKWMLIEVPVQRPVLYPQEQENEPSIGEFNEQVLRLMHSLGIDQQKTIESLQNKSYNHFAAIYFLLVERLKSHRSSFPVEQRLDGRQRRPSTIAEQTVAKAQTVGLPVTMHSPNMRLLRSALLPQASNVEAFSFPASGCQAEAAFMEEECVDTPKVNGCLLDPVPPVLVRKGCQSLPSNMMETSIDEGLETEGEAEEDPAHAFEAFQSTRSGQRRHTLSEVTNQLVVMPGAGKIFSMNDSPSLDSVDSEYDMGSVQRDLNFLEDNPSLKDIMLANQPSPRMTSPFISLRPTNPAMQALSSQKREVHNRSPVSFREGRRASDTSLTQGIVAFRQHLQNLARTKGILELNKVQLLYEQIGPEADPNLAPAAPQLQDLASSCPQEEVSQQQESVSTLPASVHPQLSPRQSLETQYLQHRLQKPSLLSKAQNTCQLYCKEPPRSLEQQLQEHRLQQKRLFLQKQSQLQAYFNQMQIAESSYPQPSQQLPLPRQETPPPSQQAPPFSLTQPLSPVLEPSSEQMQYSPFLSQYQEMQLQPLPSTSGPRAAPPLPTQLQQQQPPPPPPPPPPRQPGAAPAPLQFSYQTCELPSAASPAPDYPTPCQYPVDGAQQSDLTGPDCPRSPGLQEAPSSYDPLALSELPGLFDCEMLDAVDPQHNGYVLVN
Sequence of Serine/threonine-protein kinase pim-2 (Homo sapiens) (Q9P1W9 whole entry, looked up): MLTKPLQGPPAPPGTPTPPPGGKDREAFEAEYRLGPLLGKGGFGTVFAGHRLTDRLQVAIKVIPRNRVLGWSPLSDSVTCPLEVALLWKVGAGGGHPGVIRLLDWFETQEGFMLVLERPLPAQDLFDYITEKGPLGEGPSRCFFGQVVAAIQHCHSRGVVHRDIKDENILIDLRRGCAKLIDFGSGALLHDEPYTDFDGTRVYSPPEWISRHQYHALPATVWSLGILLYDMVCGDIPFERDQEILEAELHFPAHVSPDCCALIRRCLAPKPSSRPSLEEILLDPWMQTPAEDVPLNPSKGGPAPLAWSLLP
Sequence of PAS domain-containing serine/threonine-protein kinase (Homo sapiens) (Q96RG2 whole entry, the tested form may be a part, canonical isoform): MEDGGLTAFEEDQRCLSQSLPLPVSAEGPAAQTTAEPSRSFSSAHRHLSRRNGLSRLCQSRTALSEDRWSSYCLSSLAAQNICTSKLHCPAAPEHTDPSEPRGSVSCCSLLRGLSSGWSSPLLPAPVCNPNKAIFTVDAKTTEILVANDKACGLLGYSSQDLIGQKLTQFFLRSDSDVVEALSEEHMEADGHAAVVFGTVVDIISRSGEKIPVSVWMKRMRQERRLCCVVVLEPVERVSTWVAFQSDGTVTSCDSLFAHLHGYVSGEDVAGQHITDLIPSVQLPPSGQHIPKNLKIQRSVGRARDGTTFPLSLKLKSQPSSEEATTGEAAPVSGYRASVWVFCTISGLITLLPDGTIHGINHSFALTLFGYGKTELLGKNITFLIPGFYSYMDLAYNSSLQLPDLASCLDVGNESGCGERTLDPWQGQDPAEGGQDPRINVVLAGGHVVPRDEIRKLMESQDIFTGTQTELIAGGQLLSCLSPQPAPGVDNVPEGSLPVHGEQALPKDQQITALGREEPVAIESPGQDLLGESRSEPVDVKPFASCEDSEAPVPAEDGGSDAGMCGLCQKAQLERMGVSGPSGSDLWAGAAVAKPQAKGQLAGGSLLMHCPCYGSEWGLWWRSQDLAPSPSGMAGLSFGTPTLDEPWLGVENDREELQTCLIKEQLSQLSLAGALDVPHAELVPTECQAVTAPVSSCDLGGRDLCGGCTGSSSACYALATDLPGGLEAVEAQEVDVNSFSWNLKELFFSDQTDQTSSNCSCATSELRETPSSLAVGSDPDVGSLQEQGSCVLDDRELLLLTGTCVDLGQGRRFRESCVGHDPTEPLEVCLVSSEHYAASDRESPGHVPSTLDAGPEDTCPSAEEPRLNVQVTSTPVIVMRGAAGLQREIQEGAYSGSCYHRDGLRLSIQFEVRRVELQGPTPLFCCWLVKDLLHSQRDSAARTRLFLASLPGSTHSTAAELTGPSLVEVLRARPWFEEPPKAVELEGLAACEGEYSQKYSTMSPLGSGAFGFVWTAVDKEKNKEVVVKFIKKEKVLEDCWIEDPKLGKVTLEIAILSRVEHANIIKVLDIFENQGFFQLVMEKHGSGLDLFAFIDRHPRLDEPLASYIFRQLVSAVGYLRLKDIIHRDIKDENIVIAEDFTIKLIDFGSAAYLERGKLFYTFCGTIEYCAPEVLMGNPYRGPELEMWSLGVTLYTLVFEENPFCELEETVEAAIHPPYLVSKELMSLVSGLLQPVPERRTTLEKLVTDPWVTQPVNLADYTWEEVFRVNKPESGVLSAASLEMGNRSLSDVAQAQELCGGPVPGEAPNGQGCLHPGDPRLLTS
Sequence of Phosphorylase b kinase gamma catalytic chain, skeletal muscle/heart isoform (Homo sapiens) (Q16816 whole entry, looked up, canonical isoform): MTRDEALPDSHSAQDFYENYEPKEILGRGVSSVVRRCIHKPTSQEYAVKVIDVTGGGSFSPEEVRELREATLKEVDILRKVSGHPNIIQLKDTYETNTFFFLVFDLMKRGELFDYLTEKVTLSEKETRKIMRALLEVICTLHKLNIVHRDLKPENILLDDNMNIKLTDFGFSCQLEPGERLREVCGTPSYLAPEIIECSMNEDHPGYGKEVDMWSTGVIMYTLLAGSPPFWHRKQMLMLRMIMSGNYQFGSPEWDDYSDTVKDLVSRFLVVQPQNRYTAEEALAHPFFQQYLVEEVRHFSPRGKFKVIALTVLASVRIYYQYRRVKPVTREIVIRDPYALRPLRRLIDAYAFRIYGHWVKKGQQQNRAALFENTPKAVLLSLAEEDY
Sequence of Serine/threonine-protein kinase pim-1 (Homo sapiens) (P11309 whole entry, looked up): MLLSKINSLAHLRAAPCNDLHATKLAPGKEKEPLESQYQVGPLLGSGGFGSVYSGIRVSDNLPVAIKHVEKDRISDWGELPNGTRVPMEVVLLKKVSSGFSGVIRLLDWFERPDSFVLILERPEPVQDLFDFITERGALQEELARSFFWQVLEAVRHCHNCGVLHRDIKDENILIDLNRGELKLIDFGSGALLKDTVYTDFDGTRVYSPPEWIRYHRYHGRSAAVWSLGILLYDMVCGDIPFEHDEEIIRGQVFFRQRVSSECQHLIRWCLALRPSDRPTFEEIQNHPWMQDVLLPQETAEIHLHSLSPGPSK

| SMILES | inhibition [1] | inhibition [2] | inhibition [3] | inhibition [4] | inhibition [5] | inhibition [6] | inhibition [7] | inhibition [8] | inhibition [9] | inhibition [10] | inhibition [11] | inhibition [12] | inhibition [13] | inhibition [14] | inhibition [15] | inhibition [16] | inhibition [17] | inhibition [18] | inhibition [19] | inhibition [20] |
| --- | --- | --- | --- | --- | --- | --- | --- | --- | --- | --- | --- | --- | --- | --- | --- | --- | --- | --- | --- | --- |
| COc1ccc2ncn(-c3cc(O[C@H](C)c4ccccc4C(F)(F)F)c(C(N)=O)s3)c2c1 | 4.83% | -0.55% | 0.78% | 1.28% | 3.44% | -1.44% | 0.1% | 1.71% | 7.56% | -0.14% | 0.75% | 1.24% | 7.53% | -0.11% | -0.07% | -1.94% | 15.9% | 4.06% | 5.38% | 1.28% |
| Cc1ccc(-c2cc3c(NC(=O)C4CC4)ncnc3o2)cc1 | 3.45% | 0.53% | 0.26% | 3.62% | 9.89% | 4.46% | 1.83% | 0.73% | 1.91% | 0.35% | 1.12% | -0.12% | 4.13% | 0.83% | 0.27% | 6.5% | 7.93% | -1.22% | 3.33% | 3.64% |
| CNC(=O)c1cncc(/C=C/c2ccccc2C)c1 | 0.45% | 0.44% | 0.95% | 4.3% | 7.61% | 6.36% | 7.42% | 0.05% | 2.22% | 0.15% | 1.06% | -0.06% | 5.04% | 1.79% | 3.16% | 10% | 39.5% | 9% | 18.5% | 2.9% |
| CS(=O)(=O)Nc1ccc(-c2ccc3c(NC(=O)C4CC4)n[nH]c3c2)cc1 | 0.66% | 0.49% | -0.44% | 1.67% | 5.46% | 3.59% | -0.4% | 0.94% | 2% | 0.44% | 4% | 0.02% | 2.14% | 0.66% | -1.55% | 3.97% | 5.51% | 5.95% | 1.37% | 0.86% |
| CS(=O)(=O)Nc1ccc(-c2cc(-c3ccccc3)cc(C(N)=O)c2N)cc1 | 4.64% | -0.01% | -0.36% | 1.44% | 4.26% | 1.4% | 0.02% | 0.69% | 1.67% | -0.48% | 0.82% | 0.62% | 1.22% | 0.73% | 3.19% | 1.69% | 7.99% | -1.02% | 3.58% | 1.82% |
| CS(=O)(=O)CCNCc1ccoc1-c1ccc2ncnc(Nc3ccc(OCc4ccccc4)cc3)c2c1 | -2.18% | 1.27% | 0.16% | 2.12% | 3.12% | 0.65% | 0.15% | 0.23% | -0.94% | 0.1% | -0.21% | 0.58% | -0.84% | 0.44% | 0.78% | 2.99% | 4.48% | -0.71% | -0.59% | 0.39% |
| N#Cc1cccc(Nc2ncc(-c3ccccc3)o2)c1 | -0.47% | 0.37% | 2.05% | 2.95% | 12.9% | 1.85% | 6.04% | 0.15% | 0.29% | 0.1% | 0.47% | 0.1% | 2.79% | 1.22% | 2.58% | 1.14% | 4% | 1.76% | 4.74% | 1.05% |
| CN(c1ccc(NC(=O)NCCN2CCOCC2)cc1)c1ccnc(Nc2ccc(CS(C)(=O)=O)cc2)n1 | 2.47% | 0.41% | 2.08% | 2.5% | 5.5% | 2.91% | 6.71% | 0.61% | -0.22% | 0.04% | 0.65% | 0.45% | 2% | 1.83% | 3.14% | 2.8% | 17.4% | 9.27% | 11.2% | 1.55% |
| c1ccc(-c2n[nH]cc2-c2ccnc(-c3ccc(OCCn4ccnc4)cc3)c2)nc1 | -0.66% | -0.73% | -0.48% | 2.85% | 6.86% | -0.35% | 3.4% | 0.32% | 0.45% | 0.56% | 0.26% | 0.51% | 0.09% | 0.48% | 1.25% | 1.64% | 6.26% | 0.8% | 10% | 0.6% |
| Cc1nnc(-c2cccc(-c3ccc(C(=O)NCC4CC4)cc3)c2)o1 | 1.69% | 0.89% | 0.76% | 3.57% | 5.91% | 7.39% | 7.38% | -0.37% | 1.97% | 0.91% | 1.27% | 1.21% | 5.19% | 2.14% | 4.28% | 7.04% | 10.7% | 12.9% | 5.76% | 2.51% |
| OCCCNc1nccc(-c2c(-c3ccc(F)cc3)nn3cc(C(F)(F)F)ccc23)n1 | 1.92% | -0.08% | -2.07% | 2.26% | 5.59% | 2.88% | -0.79% | 0.12% | 1.6% | 0.32% | -0.96% | -0.81% | -0.18% | -0.21% | -1.07% | 5.25% | 6.5% | 7.07% | 16.9% | 2.49% |
| Fc1cccc(COc2ccc(Nc3ncncc3C#Cc3ccccc3)cc2Cl)c1 | 1.05% | 0.76% | 1.64% | 3.8% | 5.87% | 5.59% | 8.15% | 0.46% | 1.07% | 0.52% | 1.48% | -0.8% | 3.6% | 2.08% | 4.3% | 3.74% | 5.31% | 9.03% | 6.72% | 5.15% |
